Assay outcomes: PubChem, National Center for Advancing Translational Sciences (NCATS)
ALDH1A1 block – qHTS Assay for Inhibitors of Aldehyde Dehydrogenase 1 (ALDH1A1); Purified ALDH1A1, NADH fluorescence, propionaldehyde substrate; Potency, µM (highest dose often 75.3 µM), inactives show top-dose activity, negative = inhibition, hits mostly inhibitors; 220,000 compounds, 7.3% hits; active = well fitted inhibition curve with a large enough effect, not every such curve was filed as active; inconclusive = small, poorly fitted or top-dose-only effect, or another doubt; inactive = no such curve, though single readings can be large or run the other way;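 note: plate controls were no enzyme wells and a reference inhibitor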
PLK1 PBD block – qHTS for Inhibitors of PLK1-PDB (polo-like kinase 1 - polo-box domain): Primary Screen; Serine/threonine-protein kinase PLK1 (Homo sapiens), P53350; AID 720504, 2013; 360,000 compounds, 2.8% hits; Plk1 PBD binding of FITC phosphopeptide, fluorescence polarization; Potency, µM, for the others: max response, negative = inhibition, usual class: inhibitors; note: series mostly up to about 57 µM; nearly all actives have a fitted effect of over 65% in size
RORgamma inh – qHTS for inhibitors of ROR gamma transcriptional activity; Nuclear receptor ROR-gamma (Mus musculus), P51450; Drosophila S2 Gal4-RORgamma UAS-luciferase reporter, 20 h; Potency, µM (series often up to 53.6 µM), for the others: at the top dose activity change, negative = inhibition, usual class: inhibitors; 310,000 compounds, 5.4% hits; AID 2551, 2010; note: nearly all actives have a fitted effect of over 60% in size
Target sequence (P51450 whole entry, looked up, the tested form may be a part): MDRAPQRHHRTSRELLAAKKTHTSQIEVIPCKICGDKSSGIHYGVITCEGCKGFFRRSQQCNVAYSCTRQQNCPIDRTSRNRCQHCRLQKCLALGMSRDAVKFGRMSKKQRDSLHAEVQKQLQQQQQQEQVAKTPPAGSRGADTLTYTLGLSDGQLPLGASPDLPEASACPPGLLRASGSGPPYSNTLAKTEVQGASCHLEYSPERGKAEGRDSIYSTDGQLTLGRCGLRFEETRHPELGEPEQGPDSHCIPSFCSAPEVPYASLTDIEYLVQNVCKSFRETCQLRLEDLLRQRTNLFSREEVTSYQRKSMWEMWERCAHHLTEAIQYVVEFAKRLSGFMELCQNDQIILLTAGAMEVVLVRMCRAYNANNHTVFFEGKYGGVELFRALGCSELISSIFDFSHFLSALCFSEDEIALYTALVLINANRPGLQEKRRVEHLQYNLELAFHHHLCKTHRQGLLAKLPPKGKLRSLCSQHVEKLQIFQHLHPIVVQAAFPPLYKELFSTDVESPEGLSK
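Drosophila S2 cells stably expressing Gal4-DBD/mouse RORγ fusion under metallothionein promoter plus UAS-luciferase; compound 1 h, then 700 uM CuSO4 induction for 20 h at ambient temperature; inhibition read as reduced luminescence.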
Sfp PPTase inh – qHTS Assay for Inhibitors of Bacillus subtilis Sfp phosphopantetheinyl transferase (PPTase) | 310,000 compounds, 3.5% hits | Potency, µM, for the others: largest response in the series, negative = inhibition, actives largely listed as inhibitors | Biochemical Sfp PPTase activity, qHTS | 4'-phosphopantetheinyl transferase ffp (Bacillus subtilis), Q9F4F7 | AID 1490, 2009;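 note: the enzyme is Sfp with the accession as filed and its product quenches rhodamine fluorescence; 0% = enzyme reaction without inhibitor and -100% = no enzyme wells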
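Reaction rates are the 30-min fluorescence difference (ex 525, em 598 nm) in wells containing 15 nM Sfp, 5 uM rhodamine-CoA and 12.5 uM BHQ-2-YbbR at pH 7.6 with 10 mM MgCl2.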
VP16 counter – VP16 counterscreen qHTS for inhibitors of ROR gamma transcriptional activity. Drosophila S2 Gal4-VP16 UAS-luciferase, luminescence, 20 h. Potency, µM (top dose mostly 53.6 µM), inactives show at the highest dose activity, negative = inhibition, hits mostly inhibitors. 310,000 compounds, 3.5% hits;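 note: Gal4-VP16 expression switched on by copper sulfate through the metallothionein promoter; nearly all actives have a fitted effect of over 50% in size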
An asterisk follows results filed as active; ? = inconclusive; . = no result given; [ ] = another dose, or the depositor's remark. Sampled rows, rich in hits. Any-hit rate of the full collection: about 12%. Unless noted, calls come from the whole dose curve; as a rule, active = well fitted curve in the direction sought with a large enough effect; inconclusive = small, poorly fitted or top-dose-only effect, or another doubt; inactive = no such curve, though single readings can be large; an effect the other way counts as inactive or inconclusive. Unless noted, % is set by controls: 0 for no effect and ±100 for the full control effect; potency is the fitted concentration of half-maximal effect.

SMILES | ALDH1A1 block | PLK1 PBD block | RORgamma inh | Sfp PPTase inh | VP16 counter
CCn1cc(C(=O)Nc2ccccc2C(=O)OC)cn1 | . | 4% | . | . | .
CC(CC(=O)O)Nc1ccccc1O (stereo not drawn) | -4% | 2% | -2% | 35µM* | -11%
CC1(C(=O)N2CCCCC2)CCN1C(=O)Cc1ccc(-c2ccccc2)cc1 (stereo not drawn) | . | -11% | . | . | .
COc1ccc(Cl)cc1NC(=O)NNC(=O)c1ccccn1 | . | -18% | 4.5µM* | 12% | 7.1µM*
CC1CCCC(NS(=O)(=O)c2cc3c(cc2Cl)NC(=O)CO3)C1C (stereo not drawn) | . | -1% | -26% | 3% | 7%
COC(=O)C1=C[C@@H](C(=O)OC)C2C3=C(C(=O)[C@@]2(C)NC(=O)c2ccccc2)[C@H](C)[C@@H]2C(=O)N(C)C(=O)[C@@H]2[C@@H]3C1 (stereo partly drawn) | . | . | 1% | 3% | -2%
COC(=O)c1ccc(/C=N/NC(=O)C(=O)NCC2CCCO2)cc1 (stereo not drawn) | . | -14% | 27% | 7% | 0%
C[N+](C)(N)Cc1nc(-c2ccc(Cl)cc2)no1 | -4%[13.5 µM] | . | . | . | .
Cc1ccsc1/C=N/Nc1ccc(C(=O)O)cc1 | . | -6% | 1.1µM* | 19% | 0.22µM*
O=C(CN1CC(c2ccccc2)CC1=O)OCc1ccccc1F (stereo not drawn) | 8.9µM* | -5% | 0% | -18% | -6%
O=C1CSC(=S)N1N1C(=O)c2cccc([N+](=O)[O-])c2C1=O | 7.9µM* | . | -7% | 0.71µM* | -1%[10 µM]
COc1ccc(OC)c(NC(=O)c2nc(S(=O)(=O)Cc3ccccc3)ncc2Cl)c1 | . | ? | 5µM* | -5% | ?
O=C(c1ccc2nc(Cc3ccccc3F)oc2c1)N1CC[C@H](O)C1 | . | 24µM* | 29% | 13% | -9%
O=c1c2c3n(c(=S)nc2[nH]n1-c1ccccc1)CCCCC3 | ? | -3% | 13µM* | -11% | ?
CC1=C(C(=O)N2CCOCC2)CC(CC(=O)NCCc2ccccn2)C(=O)N1Cc1ccc(C(C)(C)C)cc1 (stereo not drawn) | . | 3% | . | . | .
COc1cccc(CNC(=O)CCNC(=O)N2CCn3c2nc2ccccc23)c1 | . | -9% | -8% | 18% | -3%
CC1(C(=O)NC2CCc3ccccc32)CCN1CCc1ccccc1 (stereo not drawn) | . | 0% | . | . | .
CCCOc1ccc(NCC(=O)Nc2ccc(C)cc2C)cc1 | 2.2µM* | -13% | 4% | -9% | -4%
CC(C)(CCC(=S)N1CCOCC1)C1CCCCC1 | . | 12µM* | ? | -89% | -9%
CN1CC(=O)NC1=NC(=O)c1cc(F)c(F)cc1Cl | -5% | 1% | 10µM* | -21% | ?
CCn1c(SCC(=O)N2CCCc3ccccc32)nnc1-c1ccoc1C | -5% | -9% | 11% | 20% | -4%
O=C(Nc1ccc(S(=O)(=O)N2CCCCC2)cc1)c1ccccc1Cl | 4% | 30µM* | 19% | 0% | -30%
CN1CC(=O)NC1=NC(=O)c1ccc(Cl)c(S(=O)(=O)N2CCCCCC2)c1 | 12% | -7% | 3.5µM* | -9% | 16µM*
O=C1CC(NCCC2=CCCCC2)C(=O)N1c1cccc(Cl)c1Cl (stereo not drawn) | 5.6µM* | . | 7% | ? | -5%
CCOC(=O)C(NC(C)=O)(Nc1ccc(S(=O)(=O)Nc2cc(C)on2)cc1)C(F)(F)F (stereo not drawn) | 18% | -9% | 37% | 16% | 2%
CCOC(=O)C1(Cc2cccc(F)c2)CCN(C(=O)c2ccoc2C)CC1 | ? | 0% | 13% | 7% | ?
COc1ccc(CN2CCN(Cc3ccc(C)cc3)CC2)c(OC)c1 | . | 4% | 2% | -19% | 13%
